# About 79,000 compounds went through this panel and 15% of them were active in at least one assay; those are over-represented in the sample as a whole. Values without a mark were called inactive. Active and inactive are the calls of the source. Cut-off read from the data, not from the text of the source: active = growth inhibition above about 70%; inactive = the rest.
# What was measured:
# [1] = NCI Yeast Anticancer Drug Screen. Data for the rad50 strain (AID 155);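 note: 0% = growth of vehicle-only cultures of the same strain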; details: S. cerevisiae rad50 strain growth inhibition; at 50.0 µM; stronger effect = higher value
# Method in brief: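 Growth of the mutant yeast was measured after compound exposure and referenced to vehicle-treated cultures.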
# [2] = NCI Yeast Anticancer Drug Screen. Data for the mec2-1 strain (AID 157); details: S. cerevisiae mec2-1 strain, at 50.0 µM, stronger effect = higher value
# Method in brief: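 Yeast mec2-1 mutant treated with compound. Readout: growth inhibition vs vehicle controls.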
# [3] = NCI Yeast Anticancer Drug Screen. Data for the sgs1 mgt1 strain (AID 161);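 note: 0% = growth of cultures given vehicle only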; details: S. cerevisiae sgs1 mgt1 strain, at 50.0 µM, stronger effect = higher value
# Method in brief: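 Inhibition of yeast growth, normalised to vehicle-treated controls, is reported for a strain bearing genetic alterations in DNA damage repair.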
# [4] = NCI Yeast Anticancer Drug Screen. Data for the cln2 rad14 strain (AID 165);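 note: 0% = growth equal to vehicle treated cultures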; details: S. cerevisiae cln2 rad14 strain, at 50.0 µM, stronger effect = higher value
# Method in brief: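 cln2 rad14 yeast strain; compound exposure; growth inhibition read vs vehicle controls.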
# [5] = NCI Yeast Anticancer Drug Screen. Data for the bub3 strain (AID 167); details: S. cerevisiae bub3 mutant strain, at 50.0 µM, stronger effect = higher value
# Method in brief: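 Whole-cell yeast assay. The mutant strain was incubated with compounds, and growth inhibition was determined by comparison with vehicle-treated cells.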
# [6] = NCI Yeast Anticancer Drug Screen. Data for the mlh1 rad18 strain (AID 175); details: S. cerevisiae mlh1 rad18 strain growth inhibition; at 50.0 µM; stronger effect = higher value
# Method in brief: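 Yeast w/ defined DNA-repair lesions; compound exposure; growth vs vehicle controls → % inhibition.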
Compound,growth inhibition [1],growth inhibition [2],growth inhibition [3],growth inhibition [4],growth inhibition [5],growth inhibition [6]
Clc1ccc(-c2noc(/C=C\c3ccccc3)n2)cc1,12.7%,-20.1%,4.8%,12.1%,8.7%,7.45%
COC(=O)c1cccc([N+](=O)[O-])c1,-11.3%,-5.7%,-4.7%,-31.3%,-0.4%,-9.9%
COC1OC(C(O)C(O)CO)C(O)C(O)C1O (centres undefined),14.3%,-5.7%,11.8%,-55.7%,-3.65%,11.7%
Cc1ccc2nc(-c3ccc(N=Cc4ccccc4O)cc3)sc2c1,17.7%,12.9%,6.5%,-6%,27.9%,12.3%
Cc1cc(Nc2ccc3c(c2)OCO3)c2cc3c(cc2n1)OCO3,10.6%,-9.15%,-14.9%,3.8%,-0.5%,-42.1%
CC(CCC#N)(CCC#N)C(=O)c1ccccc1,28.6%,25.7%,25.1%,-38.3%,-4.75%,7.65%
O=C(OCc1ccccc1)n1nnc2ccccc21,27.8%,-4.05%,8.55%,-17.2%,19.2%,2.45%
CCCCCCCCCCCCSC1=C(Cl)C(=O)C(OC)=C(OC)C1=O,23.3%,-18.1%,1.5%,4.75%,-7.2%,38%
CC(=O)O[C@H]1CC[C@]2(C)C3=C(C(=O)C[C@H]2C1(C)C)[C@]1(C)CC[C@H]([C@H](C)CCC(=O)O)[C@@]1(C)CC3=O,42.8%,-8.05%,33.2%,3.5%,2.05%,0.4%
Cc1ccc(Cc2ccc(C)cc2)cc1,-30.2%,-34.2%,-30.3%,3%,-4.6%,-8.2%
CCOC(=O)/C(C#N)=C\c1c[nH]c2ccccc12,54.5%,23.9%,46.3%,-1.2%,57.7%,59.2%
CCOC(=O)/C(C)=C\c1ccc(OC)c(OC)c1,-2.15%,-11.2%,25.9%,-34%,18.4%,18.9%
c1cc(CNCCNCc2ccncc2)ccn1,-36%,-48%,-46.5%,-4.15%,-34%,-34.5%
CCCC(OC(C)=O)c1ccc2c(c1)OCO2 (centres undefined),26.4%,27.5%,17.3%,-12%,20.9%,29.2%
Nc1nc2nnc(-c3ccccc3)c(-c3ccccc3)n2n1,12.8%,14.1%,6.4%,13.8%,9.65%,-8.8%
Cc1ccc(NC(=O)c2ccccc2Cl)cc1,12.4%,-4.35%,-13.3%,-42%,-6.3%,6.05%
Nc1cc(F)ccc1[N+](=O)[O-],-13.2%,-0.1%,-18.1%,-26.2%,-8.75%,-5%
CCOP(=O)(OCC)/C(=C\N1C(=O)CC(=O)NC1=S)C(=O)OC,-29.9%,-31.4%,-18.9%,7.6%,-6.45%,-5.55%
CN1CCCN(C(c2ccccc2)c2ccc(Br)cc2)CC1 (centres undefined),40%,1.95%,19.8%,24.1%,30.9%,46%
OCC1OC(n2ccc3c2ncn2ncnc32)C(O)C1O (centres undefined),-20.7%,3.45%,-10.4%,-15.3%,-37.6%,-47.8%
CCCCNC(=O)c1ccc(OCC)cc1,12.2%,20.4%,33.3%,-16.4%,-8.85%,-0.1%
NC(CCl)=NCC12CC3CC(CC(C3)C1)C2,52%,25.9%,48.8%,14.8%,54%,56.9%

Compound,growth inhibition [1],growth inhibition [2],growth inhibition [3],growth inhibition [4],growth inhibition [5],growth inhibition [6]
Cc1onc(-c2ccccc2Cl)c1C(=O)Cl,-41.3%,-41.3%,-13.2%,4.5%,-31.1%,-29.3%
CN(C(=S)S(=O)(=O)C12CC3CC(CC(C3)C1)C2)c1ccccc1,28.8%,4.7%,4.35%,-11.5%,17.5%,-24.9%
O=C1C=Cc2ccccc2/C1=C/c1[nH]c(=O)[nH]c1O,-21.1%,-1.35%,-9.7%,3.2%,-3%,-5.3%
Ic1cccs1,34.9%,-3.05%,6.65%,-6.75%,-4.3%,11.8%
COc1cc(C(=O)N2CCN(c3ccccc3)CC2)c2ccccc2n1,-3.8%,3.8%,10.7%,18.5%,9.2%,3.1%
CCN(C(=O)Nc1ccccc1Cl)c1ccccc1,8.75%,13.1%,8.8%,2.95%,7.8%,11.6%
O=C(NCc1ccco1)Nc1cccc2c(NC(=O)NCc3ccco3)cccc12,2.15%,-13.5%,2.6%,25.8%,2.05%,4.85%
CC1(C)OC(=O)CC1=O,4.6%,-2.45%,0.55%,3.65%,1.8%,-3.2%
N#Cc1ccc(OC(=O)Nc2c(Cl)cc(Cl)cc2Cl)cc1,-10.2%,-14.7%,15.4%,23.2%,30.4%,9.95%
O=C(c1ccc(Cl)cc1)N1CCCCC1,1.05%,2.85%,-17.6%,-0.65%,-7.15%,-5.8%
CC(C)(C)NCCC(O)c1cc(C(F)(F)F)nc2c(C(F)(F)F)cccc12 (centres undefined),-4.3%,-36.1%,-22.4%,21.1%,-11.9%,0.15%
Cc1ccc(C)c(CN(C)C)c1O,-0.8%,-1.45%,4.9%,25.1%,-11.1%,22.9%
COC(c1ccc2c(c1)OCO2)C(C)Br (centres undefined),7.45%,-4.4%,13.6%,-31.1%,-8.9%,6.55%
CCCCCCCCCCCCCCCCCCSC(=N)N,45.9%,-16.7%,-9.1%,-116%,29.3%,27.9%
O=[N+]([O-])c1c(Cl)ncnc1Cl,-52.5%,-47.8%,-56.8%,-13.4%,-48.1%,-16.2%
COc1ccc(/C=N/NC(=O)COCC(=O)N/N=C/c2ccc(OC)cc2)cc1,-34.6%,-47.7%,-15.4%,2.5%,-33%,-25.6%
CC(C)(CC(=O)O)CC(=O)O,14.4%,1.15%,0%,23.8%,16.1%,14.8%
OCCOc1ccc(-c2cc(-c3ccccn3)nc(-c3ccccn3)c2)cc1,57.6%,46.3%,43%,44.5%,46.7%,77.4% (active)
Cc1cccc(-[n+]2noc(N)n2)c1,29.1%,22.2%,2.25%,-3.35%,1.95%,40.6%
CC(=O)Oc1c(Cl)cccc1-c1ccccc1,35.3%,10.9%,28.1%,5.4%,7.5%,13.4%
NNc1ncnc2c1ncn2C1OC(CO)C(O)C1O (centres undefined),-9.85%,-12.8%,0.15%,-21.9%,1.45%,-15.2%
NNc1ncnc2nc[nH]c12,-20.4%,-9.65%,-14.3%,-44.7%,-15.9%,-19.4%
